The source of these data is PubChem BioAssay (NCATS).

SMILES strings stand for the structures. Values joined by “and” are separate entries in the source; they are usually repeats but may differ in a detail not shown here. Identical values can stand only once. Inconclusive results are not listed. Unmarked numbers belong to inactive results. Active and inactive are the calls of the source. The call rests on the fitted dose curve; in most records, active means well fitted inhibition curve with a large enough effect; inconclusive means small, poorly fitted or top-dose-only effect; inactive means flat fitted curve, though single readings scatter.
On the % scale 0 is the no-effect control and ±100 the full control effect; potency means the concentration at half of the fitted maximal effect.

Sequence of Voltage-gated inwardly rectifying potassium channel KCNH2 (Homo sapiens) (Q12809 whole entry, looked up): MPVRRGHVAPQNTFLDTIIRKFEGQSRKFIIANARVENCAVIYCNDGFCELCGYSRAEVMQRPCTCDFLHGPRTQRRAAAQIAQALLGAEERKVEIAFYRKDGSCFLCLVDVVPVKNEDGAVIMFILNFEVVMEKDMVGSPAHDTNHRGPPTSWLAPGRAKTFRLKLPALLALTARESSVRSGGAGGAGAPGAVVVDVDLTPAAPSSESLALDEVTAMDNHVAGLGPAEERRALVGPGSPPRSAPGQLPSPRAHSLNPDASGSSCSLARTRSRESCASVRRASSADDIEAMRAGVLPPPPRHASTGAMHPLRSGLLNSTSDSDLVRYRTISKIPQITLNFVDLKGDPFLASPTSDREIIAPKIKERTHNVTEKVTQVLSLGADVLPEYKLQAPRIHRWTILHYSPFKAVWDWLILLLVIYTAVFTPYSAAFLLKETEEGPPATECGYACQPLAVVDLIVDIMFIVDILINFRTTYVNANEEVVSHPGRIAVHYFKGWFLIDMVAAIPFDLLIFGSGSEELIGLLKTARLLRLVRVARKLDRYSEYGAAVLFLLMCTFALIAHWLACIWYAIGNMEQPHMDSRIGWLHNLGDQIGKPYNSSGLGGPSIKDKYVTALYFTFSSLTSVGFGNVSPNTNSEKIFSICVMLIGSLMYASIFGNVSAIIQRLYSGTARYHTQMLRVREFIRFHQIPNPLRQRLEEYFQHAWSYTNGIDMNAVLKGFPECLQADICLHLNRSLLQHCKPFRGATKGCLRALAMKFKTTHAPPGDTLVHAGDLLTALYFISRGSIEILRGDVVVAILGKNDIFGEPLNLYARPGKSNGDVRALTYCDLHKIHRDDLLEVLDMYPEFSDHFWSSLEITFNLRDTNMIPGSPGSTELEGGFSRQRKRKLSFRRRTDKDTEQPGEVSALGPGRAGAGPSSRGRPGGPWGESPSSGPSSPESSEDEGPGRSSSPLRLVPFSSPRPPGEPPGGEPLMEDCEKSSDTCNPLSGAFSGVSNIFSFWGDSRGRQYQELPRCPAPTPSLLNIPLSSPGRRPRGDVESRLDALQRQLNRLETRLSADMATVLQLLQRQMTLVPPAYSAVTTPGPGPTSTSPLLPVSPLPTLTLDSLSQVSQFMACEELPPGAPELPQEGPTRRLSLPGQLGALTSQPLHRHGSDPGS

The experiment has as its target Voltage-gated inwardly rectifying potassium channel KCNH2 (Homo sapiens) (UniProt Q12809). The experiment is described as follows: qHTS Assay for Small Molecule Inhibitors of the Human hERG Channel Activity (AID 588834).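 Further: lower thallium flux fluorescence means stronger hERG block; nearly all actives have a fitted effect of over 50% in size.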 On activity change, negative = inhibition: top concentration of the series differs between compounds. Conditions: U2OS BacMam hERG, FluxOR thallium flux fluorescence; series mostly up to 46.1 µM; activity change, negative = inhibition: at the top concentration. The text has this:
NIH Chemical Genomics Center [NCGC]
National Institutes of Environmental Health Sciences [NIEHS]
National Toxicology Program [NTP]
We have developed a 1536-well cell-based assay for quantitative high throughput screening (qHTS) to determine in vitro hERG channel blockage as a measure of cardio toxicity with small molecules. This particular assay uses the U2OS cell line which is derived from human osteosarcoma.
NCGC Assay Protocol Summary:
HERG assay (FluxORTM thallium flux assay) was initially developed by Invitrogen/Molecular Probes, and then miniaturized into 1536-well plate in a homogeneous format by NCGC. This assay measures the activity of potassium channel using thallium dye (FluxOR) flux as surrogate measurement for potassium into the cells with a FDSS-7000 kinetic plate reader (Hamamatsu Corp., Hamamatsu City, Japan). The hERG ion channel is transduced into mammalian cells (U2OS) using a baculovirus (Bacmam) construct harboring the hERG K+ ion channel. So far we screened LOPAC1280 library (Sigma), the NTP collection of 1408 compounds, and the NCGC Pharmaceutical Collection (NPC), in which many well defined HERG blockers are present. The rank order potencies of many of these compounds are similar to that of other HERG assays (membrane potential, Rb+ flux, patch clamp, etc). This quick and homogeneous assay is also found to be sensitive, specific, and robust.
Using the FluxORTM thallium flux assay, the activity of potassium channel using thallium dye (FluxOR) flux as surrogate measurement for potassium into the cells was measured in the U2OS cell line transduced with hERG K+ ion channel using a baculovirus (Bacmam) using Opti-MEM medium (Invitrogen) containing 2% fetal calf serum (FCS, HyCone) following loading buffer addition, compound treatment for around 10 minutes and finally adding stimulation buffer. The assay was performed in black clear Kalypsys 1536-well plates. In the screen, Astemizole was used as positive controls. Library compounds were measured for their ability to cause hERG channel blockage in the cell line, as reflected by a decrease in fluorescence intensity, in a concentration-dependent manner. […] AC50 values were determined from concentration-response data modeled with the standard Hill equation.
qHTS protocol for hERG-U2OS cellular assay
[Step] [Parameter] [Value] [Description]
1. Day 1: Replace medium in 70-80% confluent T225 flask with 2.5 mL of hERG-BacMam virus plus 12.5 mL of phosphate buffered saline (PBS) (corresponding roughly to a multiplicity of infection ratio of 100 virus particles/cell)
2. Incubation: 4 hrs @ room Temperature in Dark
3. Reagent; Remove virus; wash once with 25 ml DPBS
4. Reagent; 35 ml culture medium
5. Incubation; 37 °C overnight
6. Day2: Reagent; 3 uL; 2000 U2OS cells/well
7. Time; 4 hr; 37 °C incubation
8. Loading buffer; 1 uL; 0.7X;
9. Incubation: 1hr @ RT in Dark.
12. Time; 10min; 37 °C incubation
13. Read fluorescence Intensity on FDSS for 10 Sec with 1 sec interval
14. Reagent; 1 uL; stimulation buffer
15. Read fluorescence Intensity on FDSS for 2 min with 1 sec interval
16. Detection; Fluorescence Intensity; FDSS
(qHTS replaces the single test concentration by a dilution series.)
Take `CC(=O)NC1CCSC1=O` (stereo not given): the “activity change, negative = inhibition” value is 35.9%. Take `CC(C)(C)NCC(O)c1ccccc1Cl` (stereo not given): the Potency entry was “inactive”.

For `Cc1nnc2n1-c1ccc(Cl)cc1C(c1ccccc1)=NC2`, the “activity change, negative = inhibition” value is 12.7%. In the case of `CN1C(=O)NC(=O)C(C)(C2=CCCCC2)C1=O` (stereo not given), the Potency result is “inactive”. On to `CC(C)C[C@H](CN)CC(=O)O`, for which the “activity change, negative = inhibition” value was -7.62%.

Take `O=C1c2ccccc2C(=O)C1C(=O)C(c1ccccc1)c1ccccc1`: the “activity change, negative = inhibition” value was 0.23%. Take `CN1CCC(O)(c2ccc(F)cc2)C(C(=O)c2ccc(F)cc2)C1` (stereo not given): the Potency is 14.1 µM (active). With `COC1CC(=C(c2cccs2)c2cccs2)C[N+](C)(C)C1` (stereo not given), the “activity change, negative = inhibition” value is 8.83%. Same read-out and setting: then `Nc1nc(N)nc(NC2CC2)n1`, with 15.1%; and `C[C@]1(O)CC[C@H]2[C@@H]3CCC4=CC(=O)CC[C@]4(C)[C@@]3(F)[C@@H](O)C[C@@]21C`, with 3.53% [at 92.2 µM]. The same measure, in the same setting: then `CCC(C)(C)c1ccc(O)cc1`, with -10.1% [at 92.2 µM]. Same read-out and setting: with `O=[N+]([O-])O[C@H]1CO[C@H]2[C@@H]1OC[C@H]2O[N+](=O)[O-]` the figure was 12.1%. On to `Oc1ccc(Cl)cc1`, for which the Potency entry is “inactive”. `Clc1ccc2c(c1)C(c1ccccc1)=NCc1nncn1-2`: the “activity change, negative = inhibition” value is 2.18%. The same measure, in the same setting: then `COc1c2c(cc3c1OCO3)CCN(C)C2`, with 6.16% [at 20.6 µM]. On to `CCCCC/C=C\C/C=C\C/C=C\C/C=C\CCCC(=O)NCC(=O)O`, for which the Potency entry is “inactive”. `O=C(CCCN1CCC2(CC1)C(=O)NCN2c1ccccc1)c1ccc(F)cc1`: the Potency was 1.78 µM (active) and 1 µM (active). As to `COP(=S)(OC)Oc1ccc(S(=O)(=O)N(C)C)cc1`, the “activity change, negative = inhibition” value was 5.52%. In the case of `CNC(C)(C)Cc1ccccc1`, the “activity change, negative = inhibition” value was 5.65% [at 20.6 µM].

Take `C[C@]12CCC(=O)C=C1CC[C@@H]1[C@@H]2CC[C@@]2(C)[C@H]1CC[C@]2(C)O`: the “activity change, negative = inhibition” value was -6.1% [at 92.2 µM]. Still for that read-out and setting: then `CCCCCCCCCC(=O)O[C@H]1CC[C@H]2[C@@H]3CCC4=CC(=O)CC[C@@H]4[C@H]3CC[C@]12C`, with -16.1%. With `CCOP(=S)(OCC)Oc1ccc2c(C)c(Cl)c(=O)oc2c1`, the “activity change, negative = inhibition” value was -6.21%. On the same count and under the same terms, with `CCC1(CC)C(=O)C=CNC1=O` the figure was 5.99%. On to `NCCc1ccc(O)cc1`, for which the Potency entry was “inactive”. Same read-out and setting: with `O=P1(N(CCCl)CCCl)NCCCO1` (stereo not given) the entry was “inactive”. For `NNc1ccccc1`, the “activity change, negative = inhibition” value is 3.85%. On to `CCCCCN(C)CCC(O)(P(=O)(O)O)P(=O)(O)O`, for which the “activity change, negative = inhibition” value was 6.54%.

For `CCC1(c2ccccc2)C(=O)N(COC)C(=O)N(COC)C1=O`, the “activity change, negative = inhibition” value was 8.15%. In the case of `COC(=O)[C@@H](N)CCCN/C(N)=N/[N+](=O)[O-]`, the “activity change, negative = inhibition” value was 20.7%. Regarding `NC1=NC(=O)C(c2ccccc2)O1` (stereo not given), the “activity change, negative = inhibition” value is 25%. Consider `C=C(C)[C@H]1CN[C@H](C(=O)O)[C@H]1CC(=O)O`, for which the Potency entry was “inactive”. As for `COP(=S)(OC)SCN1C(=O)c2ccccc2C1=O`, the “activity change, negative = inhibition” value is 17.5%. `CC(C)c1cccc(C(C)C)c1O`: the Potency entry is “inactive”. For the compound `Nc1ccc([As](=O)(O)O)cc1`, the “activity change, negative = inhibition” value is -1.15%.

As to `CCCCCCC(=O)CCCCCC/C=C/C[C@@H](O)[C@H](O)[C@@](N)(CO)C(=O)O`, the “activity change, negative = inhibition” value is -15.4%. `C=CCN1C[C@H](C)N([C@H](c2ccc(C(=O)N(CC)CC)cc2)c2cccc(OC)c2)C[C@H]1C`: the Potency is 3.98 µM (active). In the case of `CC(C)NC(C)C`, the Potency entry was “inactive”. In the case of `Nc1ccccc1C(=O)O`, the Potency result was “inactive”. `C[C@](O)(CS(=O)(=O)c1ccc(F)cc1)C(=O)Nc1ccc(C#N)c(C(F)(F)F)c1`: the “activity change, negative = inhibition” value was 4.13%. Take `O=C1c2ccccc2C(=O)c2ccccc21`: the “activity change, negative = inhibition” value was 7.86%.
